Experimental data published in the supplement of paper PMC4466140.

Experiments:
Test in all cases: SPOT peptide array binding signal intensity (averaged, normalized) (arbitrary units (background-subtracted, floor 0; scale differs between SH3 domains)); higher = stronger binding of the SH3 domain to the peptide
AgAbp1 = molecular target: AgAbp1
Procedure, shortened: (§1)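 SH3 domains from four yeast species were expressed as GST fusions in E. coli BL21(DE3) and purified on glutathione Sepharose. Each was incubated at 10 μg/ml overnight at 4°C in TBS-based blocking buffer on cellulose membranes bearing synthetic 15-mer peptides, in which serines replaced cysteines. Bound protein was detected with anti-GST antibody, an HRP anti-mouse secondary and luminol, then imaged and quantified with Genespotter. The binding signal is the normalized, background-subtracted spot intensity averaged over replicates, in arbitrary units that are not the same from one domain to another.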

AgBbc1 = molecular target: AgBbc1
Procedure, shortened: as §1

AgBem1-D1 = molecular target: AgBem1-D1
Procedure, shortened: as §1

AgBzz1-D1 = molecular target: AgBzz1-D1
Procedure, shortened: as §1

AgBzz1-D2 = molecular target: AgBzz1-D2
Procedure, shortened: as §1

AgCyk3 = molecular target: AgCyk3
Procedure, shortened: as §1

AgFus1 = molecular target: AgFus1
Procedure, shortened: as §1

AgHof1 = molecular target: AgHof1
Procedure, shortened: as §1

AgHse1 = molecular target: AgHse1
Procedure, shortened: as §1

AgLsb1 = molecular target: AgLsb1
Procedure, shortened: as §1

AgLsb4 = molecular target: AgLsb4
Procedure, shortened: as §1

AgMyo5 = molecular target: AgMyo5
Procedure, shortened: as §1

AgNbp2 = molecular target: AgNbp2
Procedure, shortened: as §1

AgRvs167 = molecular target: AgRvs167
Procedure, shortened: as §1

AgSho1 = molecular target: AgSho1
Procedure, shortened: as §1

AgSla1-D1-D2 = molecular target: AgSla1-D1-D2
Procedure, shortened: as §1

AgSla1-D3 = molecular target: AgSla1-D3
Procedure, shortened: as §1

CaAbp1-D1 = molecular target: CaAbp1-D1
Procedure, shortened: as §1

CaAbp1-D2 = molecular target: CaAbp1-D2
Procedure, shortened: as §1

CaBbc1 = molecular target: CaBbc1
Procedure, shortened: as §1

CaBem1-D1 = molecular target: CaBem1-D1
Procedure, shortened: as §1

CaBzz1-D1 = molecular target: CaBzz1-D1
Procedure, shortened: as §1

CaBzz1-D2 = molecular target: CaBzz1-D2
Procedure, shortened: as §1

CaCyk3 = molecular target: CaCyk3
Procedure, shortened: as §1

CaFus1 = molecular target: CaFus1
Procedure, shortened: as §1

CaHof1 = molecular target: CaHof1
Procedure, shortened: as §1

CaHse1 = molecular target: CaHse1
Procedure, shortened: as §1

CaLsb1 = molecular target: CaLsb1
Procedure, shortened: as §1

CaLsb4 = molecular target: CaLsb4
Procedure, shortened: as §1

CaMyo5 = molecular target: CaMyo5
Procedure, shortened: as §1

CaNbp2 = molecular target: CaNbp2
Procedure, shortened: as §1

CaRvs167 = molecular target: CaRvs167
Procedure, shortened: as §1

CaRvs167-3 = molecular target: CaRvs167-3
Procedure, shortened: as §1

CaSho1 = molecular target: CaSho1
Procedure, shortened: as §1

CaSla1-D1-D2 = molecular target: CaSla1-D1-D2
Procedure, shortened: as §1

CaSla1-D3 = molecular target: CaSla1-D3
Procedure, shortened: as §1

ScAbp1 = molecular target: ScAbp1
Procedure, shortened: as §1

ScBbc1 = molecular target: ScBbc1
Procedure, shortened: as §1

ScBem1-D1 = molecular target: ScBem1-D1
Procedure, shortened: as §1

ScBzz1-D1 = molecular target: ScBzz1-D1
Procedure, shortened: as §1

ScBzz1-D2 = molecular target: ScBzz1-D2
Procedure, shortened: as §1

ScCyk3 = molecular target: ScCyk3
Procedure, shortened: as §1

ScFus1 = molecular target: ScFus1
Procedure, shortened: as §1

ScHof1 = molecular target: ScHof1
Procedure, shortened: as §1

ScHse1 = molecular target: ScHse1
Procedure, shortened: as §1

ScLsb1 = molecular target: ScLsb1
Procedure, shortened: as §1

ScLsb2 = molecular target: ScLsb2
Procedure, shortened: as §1

ScLsb3 = molecular target: ScLsb3
Procedure, shortened: as §1

ScLsb4 = molecular target: ScLsb4
Procedure, shortened: as §1

ScMyo3 = molecular target: ScMyo3
Procedure, shortened: as §1

ScMyo5 = molecular target: ScMyo5
Procedure, shortened: as §1

ScNbp2 = molecular target: ScNbp2
Procedure, shortened: as §1

ScPex13 = molecular target: ScPex13
Procedure, shortened: as §1

ScRvs167 = molecular target: ScRvs167
Procedure, shortened: as §1

ScSho1 = molecular target: ScSho1
Procedure, shortened: as §1

ScSla1-D1-D2 = molecular target: ScSla1-D1-D2
Procedure, shortened: as §1

ScSla1-D3 = molecular target: ScSla1-D3
Procedure, shortened: as §1

SpAbp1-D1 = molecular target: SpAbp1-D1
Procedure, shortened: as §1

SpBbc1 = molecular target: SpBbc1
Procedure, shortened: as §1

SpBzz1-D1 = molecular target: SpBzz1-D1
Procedure, shortened: as §1

SpBzz1-D2 = molecular target: SpBzz1-D2
Procedure, shortened: as §1

SpCyk3 = molecular target: SpCyk3
Procedure, shortened: as §1

SpHof1 = molecular target: SpHof1
Procedure, shortened: as §1

SpHof1-2 = molecular target: SpHof1-2
Procedure, shortened: as §1

SpHof1-3 = molecular target: SpHof1-3
Procedure, shortened: as §1

SpHse1 = molecular target: SpHse1
Procedure, shortened: as §1

SpLsb1 = molecular target: SpLsb1
Procedure, shortened: as §1

SpLsb4 = molecular target: SpLsb4
Procedure, shortened: as §1

SpMyo1 = molecular target: SpMyo1
Procedure, shortened: as §1

SpNbp2 = molecular target: SpNbp2
Procedure, shortened: as §1

SpPex13 = molecular target: SpPex13
Procedure, shortened: as §1

SpRvs167 = molecular target: SpRvs167
Procedure, shortened: as §1

SpSla1-D1-D2 = molecular target: SpSla1-D1-D2
Procedure, shortened: as §1

SpSla1-D3 = molecular target: SpSla1-D3
Procedure, shortened: as §1

How did the “SPOT peptide array binding signal intensity” value (AgAbp1) turn out when PALPSLPPPPLLNVD was run?
Its value is ≤ 0.

What about the “SPOT peptide array binding signal intensity” value (AgBbc1) of the same binder?
The value was 0.5.

What about the “SPOT peptide array binding signal intensity” value (AgBem1-D1) of the same binder?
Its value is ≤ 0.

And the “SPOT peptide array binding signal intensity” value (AgBzz1-D1)?
The value was ≤ 0.

And the “SPOT peptide array binding signal intensity” value (AgBzz1-D2)?
The value was 8.5.

And the “SPOT peptide array binding signal intensity” value (AgCyk3)?
Its value is ≤ 0.

And the “SPOT peptide array binding signal intensity” value (AgFus1)?
Its value is ≤ 0.

What about the “SPOT peptide array binding signal intensity” value (AgHof1) of the same binder?
Its value is 1370.

And the “SPOT peptide array binding signal intensity” value (AgHse1)?
The value was ≤ 0.

What about the “SPOT peptide array binding signal intensity” value (AgLsb1) of the same binder?
Its value is ≤ 0.

And the “SPOT peptide array binding signal intensity” value (AgLsb4)?
Its value is ≤ 0.

What about the “SPOT peptide array binding signal intensity” value (AgMyo5) of the same binder?
Its value is 2040.

And the “SPOT peptide array binding signal intensity” value (AgNbp2)?
The value was ≤ 0.

What about the “SPOT peptide array binding signal intensity” value (AgRvs167) of the same binder?
The value was ≤ 0.

What about the “SPOT peptide array binding signal intensity” value (AgSho1) of the same binder?
Its value is 77.5.

And the “SPOT peptide array binding signal intensity” value (AgSla1-D1-D2)?
Its value is ≤ 0.

And the “SPOT peptide array binding signal intensity” value (AgSla1-D3)?
Its value is ≤ 0.

And the “SPOT peptide array binding signal intensity” value (CaAbp1-D1)?
The value was 12.

What about the “SPOT peptide array binding signal intensity” value (CaAbp1-D2) of the same binder?
The value was 22.

And the “SPOT peptide array binding signal intensity” value (CaBbc1)?
The value was ≤ 0.

What about the “SPOT peptide array binding signal intensity” value (CaBem1-D1) of the same binder?
The value was ≤ 0.

And the “SPOT peptide array binding signal intensity” value (CaBzz1-D1)?
Its value is ≤ 0.

And the “SPOT peptide array binding signal intensity” value (CaBzz1-D2)?
Its value is 1.

And the “SPOT peptide array binding signal intensity” value (CaCyk3)?
The value was ≤ 0.

What about the “SPOT peptide array binding signal intensity” value (CaFus1) of the same binder?
Its value is ≤ 0.

What about the “SPOT peptide array binding signal intensity” value (CaHof1) of the same binder?
Its value is 1170.

And the “SPOT peptide array binding signal intensity” value (CaHse1)?
Its value is 0.25.

And the “SPOT peptide array binding signal intensity” value (CaLsb1)?
The value was 0.25.

What about the “SPOT peptide array binding signal intensity” value (CaLsb4) of the same binder?
Its value is ≤ 0.

And the “SPOT peptide array binding signal intensity” value (CaMyo5)?
Its value is 293.

What about the “SPOT peptide array binding signal intensity” value (CaNbp2) of the same binder?
Its value is ≤ 0.

And the “SPOT peptide array binding signal intensity” value (CaRvs167)?
Its value is ≤ 0.

What about the “SPOT peptide array binding signal intensity” value (CaRvs167-3) of the same binder?
Its value is ≤ 0.

What about the “SPOT peptide array binding signal intensity” value (CaSho1) of the same binder?
The value was 8.5.

And the “SPOT peptide array binding signal intensity” value (CaSla1-D1-D2)?
The value was ≤ 0.

And the “SPOT peptide array binding signal intensity” value (CaSla1-D3)?
Its value is ≤ 0.

And the “SPOT peptide array binding signal intensity” value (ScAbp1)?
Its value is ≤ 0.

What about the “SPOT peptide array binding signal intensity” value (ScBbc1) of the same binder?
The value was ≤ 0.

And the “SPOT peptide array binding signal intensity” value (ScBem1-D1)?
Its value is ≤ 0.

And the “SPOT peptide array binding signal intensity” value (ScBzz1-D1)?
The value was 15.5.

What about the “SPOT peptide array binding signal intensity” value (ScBzz1-D2) of the same binder?
Its value is 10.5.

And the “SPOT peptide array binding signal intensity” value (ScCyk3)?
Its value is ≤ 0.

And the “SPOT peptide array binding signal intensity” value (ScFus1)?
Its value is ≤ 0.

And the “SPOT peptide array binding signal intensity” value (ScHof1)?
The value was 3250.

And the “SPOT peptide array binding signal intensity” value (ScHse1)?
Its value is 128.

And the “SPOT peptide array binding signal intensity” value (ScLsb1)?
The value was ≤ 0.

What about the “SPOT peptide array binding signal intensity” value (ScLsb2) of the same binder?
Its value is ≤ 0.

What about the “SPOT peptide array binding signal intensity” value (ScLsb3) of the same binder?
Its value is 6.5.

And the “SPOT peptide array binding signal intensity” value (ScLsb4)?
Its value is ≤ 0.

What about the “SPOT peptide array binding signal intensity” value (ScMyo3) of the same binder?
Its value is 1950.

What about the “SPOT peptide array binding signal intensity” value (ScMyo5) of the same binder?
Its value is 1820.

And the “SPOT peptide array binding signal intensity” value (ScNbp2)?
The value was ≤ 0.

And the “SPOT peptide array binding signal intensity” value (ScPex13)?
Its value is ≤ 0.

What about the “SPOT peptide array binding signal intensity” value (ScRvs167) of the same binder?
The value was ≤ 0.

And the “SPOT peptide array binding signal intensity” value (ScSho1)?
Its value is 542.

What about the “SPOT peptide array binding signal intensity” value (ScSla1-D1-D2) of the same binder?
The value was ≤ 0.

What about the “SPOT peptide array binding signal intensity” value (ScSla1-D3) of the same binder?
Its value is 1.25.

What about the “SPOT peptide array binding signal intensity” value (SpAbp1-D1) of the same binder?
The value was ≤ 0.

What about the “SPOT peptide array binding signal intensity” value (SpBbc1) of the same binder?
The value was 1.

What about the “SPOT peptide array binding signal intensity” value (SpBzz1-D1) of the same binder?
The value was 94.

And the “SPOT peptide array binding signal intensity” value (SpBzz1-D2)?
Its value is 1.

And the “SPOT peptide array binding signal intensity” value (SpCyk3)?
The value was ≤ 0.

And the “SPOT peptide array binding signal intensity” value (SpHof1)?
Its value is ≤ 0.

What about the “SPOT peptide array binding signal intensity” value (SpHof1-2) of the same binder?
The value was 1210.

What about the “SPOT peptide array binding signal intensity” value (SpHof1-3) of the same binder?
Its value is 326.

And the “SPOT peptide array binding signal intensity” value (SpHse1)?
The value was ≤ 0.

What about the “SPOT peptide array binding signal intensity” value (SpLsb1) of the same binder?
The value was ≤ 0.

And the “SPOT peptide array binding signal intensity” value (SpLsb4)?
Its value is ≤ 0.

What about the “SPOT peptide array binding signal intensity” value (SpMyo1) of the same binder?
Its value is 1260.

And the “SPOT peptide array binding signal intensity” value (SpNbp2)?
Its value is ≤ 0.

What about the “SPOT peptide array binding signal intensity” value (SpPex13) of the same binder?
The value was ≤ 0.

And the “SPOT peptide array binding signal intensity” value (SpRvs167)?
The value was 0.5.

What about the “SPOT peptide array binding signal intensity” value (SpSla1-D1-D2) of the same binder?
Its value is ≤ 0.

And the “SPOT peptide array binding signal intensity” value (SpSla1-D3)?
The value was ≤ 0.
